The text below walks through data of publication PMC4336329 (PLoS ONE, 2015).

About 14,000 (4.5%) of roughly 310,000 compounds showed an effect of 50% or more. The effect is printed as a negative number. For the sample, strong results were picked, then their nearest neighbours and some compounds at random.
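Note: peak tail current of the secondary pulse compared with the same well before compound.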

For the assay, the target named is human ether-à-go-go-related gene (hERG) potassium channel (human, UniProt Q12809). Nature of the assay: primary screen, population patch clamp on CHO cells stably expressing hERG; higher = less effect of the substance.
Sequence of human ether-à-go-go-related gene (hERG) potassium channel (Q12809 whole entry, looked up): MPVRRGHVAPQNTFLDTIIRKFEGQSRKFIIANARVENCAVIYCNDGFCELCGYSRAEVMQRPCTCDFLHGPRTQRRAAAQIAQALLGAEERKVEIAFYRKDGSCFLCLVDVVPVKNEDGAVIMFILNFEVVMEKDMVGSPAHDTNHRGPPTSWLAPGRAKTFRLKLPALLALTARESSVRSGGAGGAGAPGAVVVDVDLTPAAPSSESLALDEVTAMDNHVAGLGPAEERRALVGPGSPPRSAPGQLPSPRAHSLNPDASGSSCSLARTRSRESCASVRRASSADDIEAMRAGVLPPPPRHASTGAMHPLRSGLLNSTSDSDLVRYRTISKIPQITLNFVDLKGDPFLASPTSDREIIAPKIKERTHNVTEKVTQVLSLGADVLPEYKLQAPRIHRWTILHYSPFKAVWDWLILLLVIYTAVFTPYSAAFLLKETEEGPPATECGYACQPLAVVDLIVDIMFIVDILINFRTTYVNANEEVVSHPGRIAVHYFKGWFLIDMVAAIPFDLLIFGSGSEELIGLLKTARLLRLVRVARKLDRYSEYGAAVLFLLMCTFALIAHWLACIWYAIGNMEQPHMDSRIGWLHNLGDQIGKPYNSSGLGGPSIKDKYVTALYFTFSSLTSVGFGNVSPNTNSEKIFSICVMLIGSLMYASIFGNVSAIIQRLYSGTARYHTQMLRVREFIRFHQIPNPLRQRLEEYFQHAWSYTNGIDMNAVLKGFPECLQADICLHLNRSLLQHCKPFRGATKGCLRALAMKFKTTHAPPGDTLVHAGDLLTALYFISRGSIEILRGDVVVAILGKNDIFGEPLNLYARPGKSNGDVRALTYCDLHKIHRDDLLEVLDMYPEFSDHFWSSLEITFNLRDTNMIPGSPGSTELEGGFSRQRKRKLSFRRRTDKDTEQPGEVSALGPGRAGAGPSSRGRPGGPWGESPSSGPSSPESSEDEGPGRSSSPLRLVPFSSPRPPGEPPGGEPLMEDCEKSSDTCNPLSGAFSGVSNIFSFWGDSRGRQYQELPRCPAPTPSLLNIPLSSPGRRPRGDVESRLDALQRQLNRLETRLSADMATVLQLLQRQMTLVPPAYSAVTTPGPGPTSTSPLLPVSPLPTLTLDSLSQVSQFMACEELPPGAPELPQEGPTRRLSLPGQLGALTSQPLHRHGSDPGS
Turning to `CC(C)OCC1CO1` (stereo not shown), the “hERG current change (%, negative = inhibition) at 10uM” value was found to be 6.9%.

For `CCOC(=O)CSc1nnc(-c2ccco2)n1-c1ccc(C)cc1`, the “hERG current change (%, negative = inhibition) at 10uM” value is listed as -61.9%. Turning to `CC(=O)Oc1ccccc1N1C(=O)c2ccc(C(=O)O)cc2C1=O`, the “hERG current change (%, negative = inhibition) at 10uM” value came out at 11.3%.

In the case of `COc1ccc(N2CCN(S(=O)(=O)CCNC(=O)COc3ccccc3OC)CC2)cc1`, the “hERG current change (%, negative = inhibition) at 10uM” value is recorded as -1.02%. As for `Cc1nc2ccccc2c(=O)n1-c1cc(F)ccc1F`, the “hERG current change (%, negative = inhibition) at 10uM” value was 8.31%. As to `COc1ccc(C)cc1NC(=O)CN1CCN(C/C=C/c2ccccc2)CC1`, the “hERG current change (%, negative = inhibition) at 10uM” value is recorded as -78.3%. The result for `COc1ncnc2c1ncn2CC1COC(C)(C)O1` (stereo not shown) reads 15.9%; that for `O=C(COC(=O)c1cccc([N+](=O)[O-])c1)NCC1CCCO1` (stereo not shown), 8.06%; that for `Brc1ccc(OCc2nc(-c3ccccn3)n[nH]2)cc1`, -3.04%.

As for `CCN1CCN(CCCNC(=O)CCC(=O)N2CCOc3ccccc32)CC1`, the “hERG current change (%, negative = inhibition) at 10uM” value is reported as -13%. On to `N=c1c(S(=O)(=O)c2ccccc2)cc2c(=O)n3ccccc3nc2n1CC1CCCO1` (stereo not shown), for which the “hERG current change (%, negative = inhibition) at 10uM” value is -34%. For `O=C(Nc1cccc(F)c1)C1C2C=CC3(CN(CCCN4CCOCC4)C(=O)C13)O2` (stereo not shown), the “hERG current change (%, negative = inhibition) at 10uM” value is on record as -8.87%. The result for `COc1ccc(NC(=S)N2CCN(C(=O)c3ccco3)CC2)cc1` reads -6.29%; that for `COc1ccc(C2(O)CCN(CC(=O)Nc3nc(-c4ccccc4)cs3)CC2)cc1`, -10.1%; that for `CCn1c(CNC(=O)c2cccnc2)cc2ccccc21`, 2.41%. As to `Cc1ccc(-n2c(SCn3nnc4ccccc4c3=O)nnc2-c2cccnc2)c(C)c1`, the “hERG current change (%, negative = inhibition) at 10uM” value is given as -39.3%. As for `CCC1Oc2ccccc2N(CC(=O)NCCCN2CCOCC2)C1=O` (stereo not shown), the “hERG current change (%, negative = inhibition) at 10uM” value was -4.71%. On to `Cc1ccc(C(=O)N/C(=C/c2ccc(Cl)cc2)C(=O)N2CCOCC2)cc1`, for which the “hERG current change (%, negative = inhibition) at 10uM” value was -32.6%. Regarding `Cc1sc2ncnc(NCc3ccco3)c2c1C`, the “hERG current change (%, negative = inhibition) at 10uM” value is listed as -16.3%. Turning to `Cn1c(=O)c2c(-c3ccccc3)n(CCCN3CCOCC3)cc2n(C)c1=O`, the “hERG current change (%, negative = inhibition) at 10uM” value is given as 16.1%. Regarding `Cc1cc(C)c2sc(N(CCN(C)C)C(=O)c3ccc4ccccc4c3)nc2c1.Cl`, the “hERG current change (%, negative = inhibition) at 10uM” value was 7.53%.

As to `CN(CC(=O)Nc1ccncc1)S(=O)(=O)c1ccc(Cl)cc1`, the “hERG current change (%, negative = inhibition) at 10uM” value is listed as -5.97%. Turning to `CCOC(=O)C1CCCN(C(=O)COc2ccccc2O)C1` (stereo not shown), the “hERG current change (%, negative = inhibition) at 10uM” value is given as -1.94%. Regarding `OC(COc1cccc2ccccc12)CN1CCN(c2ccc(Cl)cc2)CC1` (stereo not shown), the “hERG current change (%, negative = inhibition) at 10uM” value is on record as -3.42%. To `CC1CCN(S(=O)(=O)c2cc(F)ccc2CN2C(=O)c3cccnc3C2=O)CC1` belongs -60.4%; to `O=C1CC2(CCCCC2)Oc2ccc(F)cc21`, -4.03%; to `CCC(C)(C)n1nnnc1C(c1cccnc1)N1CCCC(C)C1` (stereo not shown), 3.14%.

For the compound `COc1ccccc1CCCNC(=O)C1CCC(=O)N(Cc2ccccc2F)C1` (stereo not shown), the “hERG current change (%, negative = inhibition) at 10uM” value is -1.76%. Take `Cc1ccc(C(=O)N(Cc2sccc2C)C2CCS(=O)(=O)C2)cc1` (stereo not shown): the “hERG current change (%, negative = inhibition) at 10uM” value was -28.2%.

Consider `Cc1nn(C)c(C)c1/C=C1/CC2C3CC=C4CC(O)CCC4(C)C3CCC2(C)C1=O` (stereo not shown), for which the “hERG current change (%, negative = inhibition) at 10uM” value amounted to -8.03%. For `O=C(CN1C(=O)CSc2ncccc21)Nc1cccc(Cl)c1`, the “hERG current change (%, negative = inhibition) at 10uM” value is listed as -25.4%. With `COc1ccc(C)cc1NC(=O)CSc1nnc(COc2ccccc2)n1Cc1ccco1`, the “hERG current change (%, negative = inhibition) at 10uM” value came out at -9.46%. On to `Cc1ccc(OCC(=O)NNC(=O)CSc2ncnc3sc(C)c(C)c23)cc1`, for which the “hERG current change (%, negative = inhibition) at 10uM” value came to 39.6%. The result for `CCCCN1C(=O)/C(=C/c2ccc(N(C)C)cc2)C(=O)N(Cc2ccco2)C1=O` reads 7.86%. The result for `CC(=O)Cc1nsc(NC(=O)c2cccc(F)c2)n1` reads 12.5%; that for `O=C(O)c1ccccc1NS(=O)(=O)c1cccc2nsnc12`, 18.3%; that for `Cc1ccccc1NS(=O)(=O)c1cc(OCC(N)=O)c(C)cc1Cl`, 5.68%. As for `COC(=O)c1cccc(NC(=S)N2CCN(c3ccccc3F)CC2)c1`, the “hERG current change (%, negative = inhibition) at 10uM” value is 5.71%. The result for `O=C(CSc1nnc(-c2cccnc2)n1Cc1ccco1)Nc1nc(-c2ccc(F)cc2)cs1` reads -70.6%; that for `O=C(O)CCn1c2c(c3ccccc31)CCCC2`, 25.3%; that for `Cc1ccc(S(=O)(=O)N(CC(O)CN(C)C)c2ccccc2)cc1.Cl` (stereo not shown), -65.6%. The result for `CCC(c1nnnn1Cc1ccc(OC)cc1)N1CCN(C(=O)c2ccco2)CC1.Cl` (stereo not shown) reads -55.5%.

Regarding `O=C(Nc1ccccc1N1CCN(C(=O)c2ccc(Cl)cc2)CC1)c1cc(Br)ccc1Cl`, the “hERG current change (%, negative = inhibition) at 10uM” value is on record as -67.7%.
